# From PubChem BioAssay AID598 (SRMLSC, 2007)
# The whole screen tested about 85,000 compounds, of which about 5,100 (6%) were called active. This is one part of a sample in which actives are shown more often than they occur. Values without a mark were called inactive.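 Rule for the calls: active = viability at or below 40%; inactive = viability above 40%.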
# Assay: proliferation blockers of H69AR lung cancer cells, primary screen, cell-based, human, 86K library (AID 598);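 note: multidrug resistant small cell line overexpressing MRP-1 efflux transporter; 100% = mean luminescence of untreated control wells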
# Conditions: H69AR lung tumor viability, ATP luminescence, 72 h; at 10 µM; stronger effect = lower value
row,Compound,viability
1,CC1(C)CC(=O)C=C(N2CCCC2)C1,95.2%
2,O=C1CC(C(F)(F)C(F)(F)C(F)(F)C(F)(F)F)=Nc2ccccc2N1,92.7%
3,Cc1[nH][nH]c(=O)c1N=Nc1ccccc1,91.5%
4,CC(OC(=O)CN1C(=O)C2CCCCC2C1=O)C(=O)Nc1ncc(Cl)cc1Cl (stereo not drawn),101%
5,COc1ccc(Nc2ncc(C(=O)N3CCN(c4ccccc4OC)CC3)c3ccccc23)cc1,80.8%
6,CC[C@]1(O)CC2CN(CCc3c([nH]c4ccccc34)[C@@](C(=O)OC)(c3cc4c(cc3OC)N(C=O)[C@H]3[C@@](O)(C(=O)OC)[C@H](OC(C)=O)[C@]5(CC)C=CCN6CC[C@]43[C@@H]65)C2)C1 (stereo partly drawn),31.9% (active)
7,CC(=O)Nc1ccc(NC(=O)CSCc2cnn(-c3ccccc3)c2-n2cccc2)cc1,87.6%
8,CCOc1ccc(C(O)Cn2c(=N)n(CCN3CCCCC3)c3ccccc32)cc1 (stereo not drawn),44.7%
9,Cc1cc(C)c(NC(=O)CN2CCOCCOCCOCCOCC2)c(C)c1,97.2%
10,CC(O)CN(Cc1ccc(Cl)cc1)CC(C)O (stereo not drawn),100%
11,CN(C)c1ccnc2sc3c(=O)n(-c4ccc(Cl)cc4)cnc3c12,80.8%
12,O=S(=O)(NC1CCCCC1)c1ccc(F)c2ccccc12,86.6%
13,C=CCn1c(N)c(S(=O)(=O)c2cccs2)c2nc3ccccc3nc21,76.4%
14,O=C(O)CSCc1ccc(C(=O)O)o1,96.9%
15,CC(C)OC(=O)c1c(NC(=O)c2ccco2)sc2c1CCCC2,109%
16,Cc1ccc(-c2nc3c(cnn3-c3ccccc3)c(=O)o2)cc1,79.6%
17,COC(CNC(=O)Cn1ncc2ccsc2c1=O)OC,101%
18,CCCNC(=O)c1ccc(Cl)c(Cl)c1,96%
19,CC1=NN(c2cccc(Cl)c2)C(=O)C12CC(C)=C(C)CS2 (stereo not drawn),26.9% (active)
20,c1ccc2c(-c3nn4nnnc4c4ccccc34)cccc2c1,64.8%
21,O=C(CCn1c(SCC(=O)c2ccccc2)nc2ccccc2c1=O)NCc1ccc(F)cc1,97.6%
22,COc1cccc(OCc2cc(/C=N/NC(=O)c3nc(Cl)c(Cl)c(N)c3Cl)ccc2OC)c1,19.7% (active)
23,CCOC(=O)CN1C(=O)C(O)(CC(=O)c2ccccn2)c2ccccc21 (stereo not drawn),46.4%
24,Nc1nonc1-c1nc2ccccc2n1Cc1ccc(F)cc1,18.4% (active)
25,O=C(NCc1ccco1)c1nc(-c2ccccc2)n(-c2ccccc2)n1,75%
26,O=c1c2ccccc2nnn1CSc1nnnn1-c1ccccc1,83.4%
27,O=C(Cc1ccc(-n2c(=O)[nH]c3ccccc3c2=O)cc1)N1CCN(c2cccc(Cl)c2)CC1,89.4%
28,CC(N=Cc1nc(-c2ccccc2)oc1O)c1ccccc1 (stereo not drawn),94.3%
